Our source for the growth values is PubChem BioAssay (NCI).

The panel holds about 83,000 compounds, 20% with a hit somewhere; the sample as a whole holds those more often.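 Cells were grown in 96-well plates and exposed to the test compound at a single concentration for 48 hours; results are reported as percent growth, with values below 10 considered active.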 Unmarked numbers belong to inactive results. Active and inactive are the calls of the source.

What all share (experiment): NCI-60 one-dose screen, 48 h (100 = growth as untreated, 0 = no growth, -100 = all killed)
What all share (settings): 10 µM unless noted

Experiment [1] has as its system DU-145 prostate.
The subject of experiment [2] is K-562 leukemia.
In experiment [3] the test system is MALME-3M melanoma.
Experiment [4] has as its system MDA-MB-231 breast.
Experiment [5] concerns RXF 393 renal.
The test system of experiment [6] is SF-268 CNS.
The subject of experiment [7] is SF-295 CNS.
The subject of experiment [8] is SF-539 CNS.
The test system of experiment [9] is UACC-257 melanoma.
Experiment [10] deals with M14 melanoma.

Consider `ClC(Cl)c1nc(-c2ccccc2)nc2cc(-c3ccccc3)nn12`, for which the growth in [1] is 32.4%; in [2] it was 36.9%; in [3], 93%; in experiment [4], 60%; in experiment [5] it was 19.8%; in experiment [6], 57.2%. The growth in experiment [7] was 97.7%; in [8] it was 79%; in experiment [9], 102%; in experiment [10] it was 98.7%.

For the compound `COc1ccc(/C=C(\C#N)c2cc(OC)c3c(c2)OCO3)cc1`, the growth in experiment [1] was -12.7% (active); in experiment [2] it was 9.08% (active); in [3], 54.2%; in experiment [4], 10.4%; in [5], 21.4%; in experiment [6], 26.9%. The growth in [7] is 4.91% (active); in experiment [8], 4.3% (active); in experiment [9], 84%; in experiment [10], 12.1%.

Take `Brc1cccc(-c2cc(-c3ccc4c(c3)OCCCO4)[nH]n2)c1`: the growth is 69.3% [25 µM] in experiment [1]; 17.4% [25 µM] in experiment [2]; 52.9% [25 µM] in [3]; 49.4% [25 µM] in [4]; 82.4% [25 µM] in [5]; 68.8% [25 µM] in [6]. Also, the growth in [7] is 62.3% [25 µM]; in [8], 77.1% [25 µM]; in experiment [9], 96.7% [25 µM]; in experiment [10] it was 49.6% [25 µM].

In the case of `O=S(=O)(NCCCNc1nccc(-n2ccc3cccnc32)n1)c1ccc(Br)cc1`, the growth in experiment [1] is 104%; in experiment [2] it was 101%; in [3], 118%; in [4], 104%; in [5] it was 107%; in experiment [6] it was 94.9%. Besides, the growth in experiment [7] was 104%; in experiment [8] it was 103%; in [9], 118%; in [10], 110%.

Regarding `O=C(c1c[nH]c(=O)c(-c2ccccc2)c1)c1ccccc1O`, the growth in [1] was 99.7%; in [2], 78.4%; in experiment [3], 92.5%; in experiment [4], 98.5%; in experiment [5], 82.1%; in experiment [6], 91.5%. In addition, the growth is 92.2% in experiment [7], 108% in experiment [8], 85.7% in experiment [9] and 105% in experiment [10].

`CCCCCCCCCCCCNC(=O)[C@H]1CSC(c2ccsc2)N1` (stereo not given in full): the growth was -85.8% (active) in experiment [1]; -57% (active) in [2]; -69.9% (active) in experiment [3]; -80.5% (active) in experiment [4]; -93.2% (active) in experiment [5]; -77.1% (active) in experiment [6]. In addition, the growth in [7] was -29.9% (active); in experiment [8], -89.2% (active); in [9], -87.2% (active); in experiment [10], -77.5% (active).

With `O=C(NNC(=S)Nc1ccccc1)c1cc2ccc1CCc1ccc(cc1)CC2`, the growth in experiment [1] is 77.5%; in experiment [2] it was 43.4%; in experiment [3], 74.8%; in experiment [4], 77.2%; in experiment [5] it was 83.7%; in experiment [6], 76.6%. In addition, the growth in experiment [7] is 49.5%; in experiment [8], 82.9%; in experiment [9], 85.8%; in experiment [10], 56%.

For `C=C1CCC2C3(C)COC(c4ccccc4)OC3CCC2(C)C1/C=C/C1=CCOC1=O` (stereo not given), the growth in experiment [1] was 14.9%; in experiment [2] it was 32.4%; in experiment [3], 105%; in experiment [4] it was 89.7%; in experiment [5] it was -14.6% (active); in [6] it was 73.2%. The growth in [7] is 105%; in experiment [8] it was 63.6%; in [9], 65.9%; in experiment [10] it was 53.4%.

Regarding `Oc1ccc2cc(Br)ccc2c1-c1c(O)ccc2cc(Br)ccc12`, the growth in [1] is 78.2%; in experiment [2], 54%; in experiment [3] it was 97.9%; in [4], 50.1%; in experiment [5], 59.8%; in experiment [6], 53.8%. In addition, the growth was 76.5% in [7], 82% in [8], 82.6% in [9] and 58.9% in [10].

Take `O=C(Oc1ccccc1[N+](=O)[O-])C1CCCN1C(=O)OCc1ccccc1` (stereo not given): the growth in experiment [1] is 111%; in experiment [2], 94.6%; in experiment [3] it was 112%; in experiment [4], 103%; in [5], 96%; in [6], 108%. Besides, the growth was 117% in experiment [7], 97.2% in [8], 94.2% in [9] and 93% in [10].

Consider `COc1cc(NC(N)=NCCC(C)(C)Oc2ccc(C(F)(F)F)cc2)ncc1C#N`, for which the growth is -32.6% (active) in experiment [1]; -43.7% (active) in experiment [2]; -81.2% (active) in experiment [3]; -54.4% (active) in experiment [4]; -50.4% (active) in [5]; 30.8% in experiment [6]. In addition, the growth in experiment [7] is -40.7% (active); in experiment [8] it was 11.7%; in experiment [9], -46.2% (active); in experiment [10], -68.3% (active).

Regarding `Cc1ccc(-c2cc3nc(C(Cl)Cl)nc(-c4ccccc4C)n3n2)cc1`, the growth in experiment [1] is 46.9%; in experiment [2], 17.9%; in [3] it was 72.8%; in [4] it was 66.8%; in [5], 22.8%; in [6], 92.6%. The growth in [7] is 77.3%; in experiment [8], 86.5%; in experiment [9], 101%; in [10], 93.8%.

Take `O=C1/C(=C/c2ccccc2)CN(C(=O)CCN2CCC(=NO)CC2)C/C1=C\c1ccccc1`: the growth in experiment [1] is 16.1%; in experiment [2], 6.48% (active); in [3] it was -13.2% (active); in experiment [4] it was -32.1% (active); in [5] it was -71% (active); in experiment [6] it was 7.27% (active). Also, the growth in experiment [7] is -10.5% (active); in experiment [8] it was -30.5% (active); in experiment [9], 11.3%; in experiment [10], 0.212% (active).
